For one assay, the target named is Albumin (Bos taurus) (UniProt P02769). Put plainly: bovine serum albumin binders on microarray, profiling panel, artefact control for SMM control protein annotation, biochemical, small-molecule microarray, Alexa647 label, 635/667 nm fluorescence (AID 1118).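 Further: score merges 667 nm emission intensity and signal-to-noise per printed compound spot.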 The conditions noted are these: BSA-A647 binding, fluorescence 635 nm, higher = more signal.
A short description of assay [1]: small-molecule microarray binders of probe aXIP, primary screen, biochemical, NeuroSMM set, 635/667 nm fluorescence (AID 1119).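 Further: probe is the protein aXip251-270 applied at 1 µg/mL to compound-printed slides; binding of probe to printed compounds measured as 667 nm fluorescence plus signal to noise.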 To be noted: higher = more signal, called active from +8 up or from −8 down.
The nature of assay [2]: small-molecule binders of probe aNOTCH3, primary screen, biochemical, small-molecule microarray, 635/667 nm fluorescence (AID 1120).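 Further: probe is a biotin-tagged antibody raised against NOTCH3 rather than NOTCH3 protein; score merges spot fluorescence near 667 nm with spot signal to noise.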 The conditions noted are these: higher = more signal.
Assay [3] is described as follows: small-molecule binders of probe aNOTCH2, primary screen, biochemical, small-molecule microarray, 635/667 nm fluorescence (AID 1121).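 Further: score merges feature fluorescence read at 667 nm with its signal to noise.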 The conditions noted are these: higher = more signal.
In assay [4] the target is Carbonic anhydrase 2 (Homo sapiens) (UniProt P00918). Briefly: CAII small-molecule binders, profiling panel, biochemical, small-molecule microarray, Alexa647-labelled CAII (AID 1122). The conditions noted are these: CAII-A647 binding fluorescence, higher = more signal.
Assay [5] in a line: COS7 lysate on small-molecule microarray, probe aHis, 635 nm (AID 1123).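 Further: z-score combines 667nm fluorescence intensity with signal-to-noise per printed compound spot.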 To be noted: COS7 cell lysate, fluorescence, higher = more signal.
Assay [6] can be described thus: compound binding in COS7 lysate, probe aLAP1, primary screen, cell lysate, small-molecule microarray (AID 1124).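 Further: lysate comes from COS7 cells expressing LAP1 and is applied at 0.3 µg/mL; score merges spot fluorescence near 667 nm with signal-to-noise over triplicate slides.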 The conditions noted are these: probe aLAP1, fluorescence, higher = more signal.
The next assay deals with Sam68 (KHDRBS1). Put plainly: Sam68 small-molecule binders, primary screen, biochemical, small-molecule microarray, 635 nm fluorescence (AID 1125).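 Further: score merges 667 nm channel intensity with signal to noise over triplicate slides.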 The conditions noted are these: small-molecule microarray binding, higher = more signal.
Assay [7] concerns Chordin-like protein 2 (CHRDL2). Put plainly: CHRDL2 small-molecule binders, primary screen, biochemical, small-molecule microarray, 635 nm fluorescence (AID 1126).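 Further: printed compound slides probed with Chrdl2 protein at 4 µg/mL for 1 h at 4 C; score merges 667 nm emission intensity with signal to noise over three replicate slides.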 To be noted: small-molecule microarray binding, fluorescence 635 nm; higher = more signal.
The target in assay [8] is Concanavalin-A (Canavalia ensiformis) (UniProt P02866). Put plainly: ConA small-molecule binders, primary screen, artefact control for SMM control protein annotation, biochemical, small-molecule microarray, Alexa647 label, 635 nm (AID 1127).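 Further: z combines 667 nm emission intensity with signal-to-noise across three replicate slides.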 The conditions noted are these: ConA-A647 binding fluorescence, higher = more signal.
The nature of assay [9]: anti-His antibody binders, primary screen, artefact control for SMM control protein annotation, biochemical, small-molecule microarray, 635 nm fluorescence (AID 1128).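 Further: score merges feature fluorescence with signal-to-noise for each printed compound spot.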 To be noted: anti-His Alexa647 antibody binding, higher = more signal.
In assay [10] the test system is Human papillomavirus type 1a E7 protein (residues 1-88). Put plainly: HPV1a E7 small-molecule binders, primary screen, biochemical, small-molecule microarray, residues 1-88, 635 nm (AID 1129). The conditions noted are these: small-molecule microarray binding, fluorescence 635 nm; higher = more signal.
For assay [11], the target named is Focal adhesion kinase 1 (Homo sapiens) (UniProt Q05397). Put plainly: small-molecule microarray binders of FAK, primary screen, biochemical, 635/667 nm fluorescence, BSA, DTT (AID 1130).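 Further: composite of spot emission at 667 nm and signal to noise over triplicate slides.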 The conditions noted are these: PTK2 binding, 635 nm fluorescence, higher = more signal.
Assay [12] has as its system Fibrinogen (Alexa647-labelled). Briefly: fibrinogen binders on compound microarrays, profiling panel, artefact control for SMM control-protein annotation, biochemical, small-molecule microarray, 635/667 nm fluorescence (AID 1131).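 Further: z-score merges 667 nm fluorescence with per-spot signal-to-noise over triplicate slides.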 The conditions noted are these: fibrinogen-A647 binding fluorescence, higher = more signal.
Assay [13] deals with Follistatin (Homo sapiens) (UniProt P19883). Put plainly: follistatin binders on small-molecule microarrays, primary screen, biochemical, small-molecule microarray, 635/667 nm fluorescence (AID 1132). The conditions noted are these: FST binding, 635 nm fluorescence, higher = more signal.
Assay [14] concerns the target Fibroblast growth factor 2 (Homo sapiens) (UniProt P09038). Put plainly: FGF2 binders on small-molecule microarrays, primary screen, biochemical, small-molecule microarray, 635/667 nm fluorescence (AID 1133). The conditions noted are these: small-molecule microarray binding, FGF2, fluorescence 635/667; higher = more signal.
The nature of assay [15]: mitochondrial membrane potential change in A549 cells, profiling panel, cell-based, JC-1 fluorescence, basal, 24 h, 100 nL (AID 1138).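 Further: A549 lung adenocarcinoma cells under basal conditions with no added stimulus; test concentration not given here.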 The conditions noted are these: higher = more signal.
Another assay relates to Lefty1. Briefly: Lefty1 binders on small-molecule microarrays, primary screen, biochemical, small-molecule microarray, 635/667 nm fluorescence (AID 1139). The conditions noted are these: small-molecule microarray binding, fluorescence 635/667; higher = more signal.
For assay [16], the system named is wheat germ agglutinin (Triticum aestivum), Alexa647-labelled. Put plainly: wheat germ agglutinin binders on compound microarrays, profiling panel, artefact control for SMM control-protein annotation, biochemical, small-molecule microarray, 635/667 nm fluorescence (AID 1140).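 Further: score merges 667 nm feature emission with signal to noise over triplicate slides.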 The conditions noted are these: WGA-A647 binding, 635 nm fluorescence, higher = more signal.

The target of assay [17] is Luciferin 4-monooxygenase (Photinus pyralis) (UniProt P08659). Briefly: firefly luciferase enzyme inhibitors, primary screen, biochemical, luminescence, purified enzyme, 2006 set (AID 1141).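 Further: cell-free assay with purified firefly luciferase at 100 ng per well in PBS; test concentration not given here.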 The conditions noted are these: SteadyGlo luminescence, 30 min, higher = more signal, called active from +8 up or from −8 down.

The source made the active and inactive calls.

This passage reports composite z-score, composite Z-score and z-score results from PubChem BioAssay.

Focal adhesion kinase 1 (Homo sapiens), sequence (Q05397 whole entry, looked up): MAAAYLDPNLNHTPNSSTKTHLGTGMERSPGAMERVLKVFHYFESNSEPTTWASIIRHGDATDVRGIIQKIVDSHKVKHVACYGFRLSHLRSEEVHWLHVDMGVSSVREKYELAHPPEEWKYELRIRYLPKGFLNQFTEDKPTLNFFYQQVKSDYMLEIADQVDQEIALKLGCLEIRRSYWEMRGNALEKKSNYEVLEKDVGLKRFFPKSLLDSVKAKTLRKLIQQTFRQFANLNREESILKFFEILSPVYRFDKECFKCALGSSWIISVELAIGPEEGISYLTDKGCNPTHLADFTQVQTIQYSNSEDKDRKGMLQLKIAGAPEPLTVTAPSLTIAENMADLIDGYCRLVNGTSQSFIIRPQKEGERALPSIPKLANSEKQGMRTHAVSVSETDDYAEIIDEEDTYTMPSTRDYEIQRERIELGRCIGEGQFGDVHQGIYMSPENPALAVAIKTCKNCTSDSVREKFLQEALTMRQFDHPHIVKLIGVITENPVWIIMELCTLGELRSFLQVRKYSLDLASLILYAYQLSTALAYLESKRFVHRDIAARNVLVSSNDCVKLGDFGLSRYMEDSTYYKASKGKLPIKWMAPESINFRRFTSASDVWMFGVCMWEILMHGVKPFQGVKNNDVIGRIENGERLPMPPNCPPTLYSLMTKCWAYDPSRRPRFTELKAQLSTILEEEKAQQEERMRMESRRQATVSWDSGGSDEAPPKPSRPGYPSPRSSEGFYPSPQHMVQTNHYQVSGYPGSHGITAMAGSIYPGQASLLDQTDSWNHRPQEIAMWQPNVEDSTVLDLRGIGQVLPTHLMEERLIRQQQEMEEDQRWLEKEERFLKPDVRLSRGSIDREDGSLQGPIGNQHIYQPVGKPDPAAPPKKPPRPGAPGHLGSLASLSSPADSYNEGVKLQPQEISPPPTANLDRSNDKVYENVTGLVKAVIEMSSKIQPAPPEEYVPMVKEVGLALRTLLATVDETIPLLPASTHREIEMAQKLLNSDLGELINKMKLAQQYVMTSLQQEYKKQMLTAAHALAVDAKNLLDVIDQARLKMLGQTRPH
Albumin (Bos taurus), sequence (P02769 whole entry, looked up): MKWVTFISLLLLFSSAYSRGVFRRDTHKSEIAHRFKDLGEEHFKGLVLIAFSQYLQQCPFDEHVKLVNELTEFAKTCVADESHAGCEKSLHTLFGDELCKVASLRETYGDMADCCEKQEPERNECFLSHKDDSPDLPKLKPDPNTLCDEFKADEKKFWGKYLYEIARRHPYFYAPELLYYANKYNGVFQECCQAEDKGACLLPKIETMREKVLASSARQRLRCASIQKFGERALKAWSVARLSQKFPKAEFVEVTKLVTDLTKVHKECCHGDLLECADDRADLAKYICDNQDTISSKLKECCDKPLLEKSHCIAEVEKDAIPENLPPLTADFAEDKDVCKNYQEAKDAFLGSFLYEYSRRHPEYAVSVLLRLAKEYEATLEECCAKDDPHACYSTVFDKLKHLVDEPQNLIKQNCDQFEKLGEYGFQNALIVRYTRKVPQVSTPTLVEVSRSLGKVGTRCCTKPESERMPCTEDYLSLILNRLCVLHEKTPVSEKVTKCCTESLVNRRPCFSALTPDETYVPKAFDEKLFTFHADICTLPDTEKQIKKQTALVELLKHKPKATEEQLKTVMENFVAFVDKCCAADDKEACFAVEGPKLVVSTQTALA
Follistatin (Homo sapiens), sequence (P19883 whole entry, looked up): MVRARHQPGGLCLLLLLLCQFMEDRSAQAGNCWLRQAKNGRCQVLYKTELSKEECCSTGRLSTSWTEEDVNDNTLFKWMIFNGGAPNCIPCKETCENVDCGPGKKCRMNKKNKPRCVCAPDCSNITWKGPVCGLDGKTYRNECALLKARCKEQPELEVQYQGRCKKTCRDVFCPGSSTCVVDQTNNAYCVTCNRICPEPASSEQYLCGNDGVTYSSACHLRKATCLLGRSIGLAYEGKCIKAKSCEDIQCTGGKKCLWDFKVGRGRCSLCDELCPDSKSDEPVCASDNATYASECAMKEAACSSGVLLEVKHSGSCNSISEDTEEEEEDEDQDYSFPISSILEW
Concanavalin-A (Canavalia ensiformis), sequence (P02866 whole entry, looked up): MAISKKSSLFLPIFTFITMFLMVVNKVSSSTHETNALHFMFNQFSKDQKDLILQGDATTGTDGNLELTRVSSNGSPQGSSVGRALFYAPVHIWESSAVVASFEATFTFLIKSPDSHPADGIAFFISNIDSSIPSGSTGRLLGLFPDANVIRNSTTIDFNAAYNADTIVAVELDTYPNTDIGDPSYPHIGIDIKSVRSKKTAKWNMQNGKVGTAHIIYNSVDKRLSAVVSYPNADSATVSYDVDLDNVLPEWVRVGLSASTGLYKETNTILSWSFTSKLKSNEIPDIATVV
Luciferin 4-monooxygenase (Photinus pyralis), sequence (P08659 whole entry, looked up): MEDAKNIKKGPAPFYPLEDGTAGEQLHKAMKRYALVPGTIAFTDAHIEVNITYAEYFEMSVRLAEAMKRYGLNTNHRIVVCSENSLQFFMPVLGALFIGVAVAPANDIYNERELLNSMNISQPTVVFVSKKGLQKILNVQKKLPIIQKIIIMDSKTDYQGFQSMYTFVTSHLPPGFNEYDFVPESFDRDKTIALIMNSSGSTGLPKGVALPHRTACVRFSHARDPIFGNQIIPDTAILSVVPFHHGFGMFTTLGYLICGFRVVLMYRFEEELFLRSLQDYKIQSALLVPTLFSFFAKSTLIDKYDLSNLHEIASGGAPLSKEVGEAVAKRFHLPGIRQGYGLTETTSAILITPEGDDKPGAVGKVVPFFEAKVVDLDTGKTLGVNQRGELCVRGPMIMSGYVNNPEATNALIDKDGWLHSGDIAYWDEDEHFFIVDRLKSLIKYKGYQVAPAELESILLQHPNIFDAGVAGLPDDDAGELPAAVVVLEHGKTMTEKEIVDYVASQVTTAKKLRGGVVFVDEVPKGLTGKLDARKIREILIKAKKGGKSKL
Fibroblast growth factor 2 (Homo sapiens), sequence (P09038 whole entry, looked up): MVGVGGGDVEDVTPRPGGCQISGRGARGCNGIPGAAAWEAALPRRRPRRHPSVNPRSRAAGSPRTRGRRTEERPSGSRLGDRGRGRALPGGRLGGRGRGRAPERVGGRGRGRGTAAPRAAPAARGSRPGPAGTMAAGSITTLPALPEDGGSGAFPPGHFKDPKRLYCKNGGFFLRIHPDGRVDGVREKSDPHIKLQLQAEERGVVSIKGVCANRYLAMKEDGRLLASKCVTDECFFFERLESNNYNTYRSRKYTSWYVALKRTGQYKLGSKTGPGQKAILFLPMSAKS

For the molecule `COc1ccc(C#Cc2ccc3c(c2)[C@]2(C(=O)N3)[C@H](C(=O)O)[C@H]3C(=O)O[C@H](c4ccccc4)[C@H](c4ccccc4)N3[C@@H]2c2ccc(O)cc2)cc1`, the composite z-score with Albumin (Bos taurus) is 0.314; in [2], -0.243; in assay [3], -0.0664; in [4], 0.659; in [5] it was 1.15; in assay [6] it was 0.577. Moreover, the composite z-score with Sam68 (KHDRBS1) is 0.285; in [7] it was -0.844; in [8], -0.425; in assay [9], -0.272; in assay [10] it was 0.691; in assay [11] it was 0.0564. The composite z-score in assay [12] was -0.142; in assay [13] it was -0.474; in assay [14], -0.521; in the assay on Lefty1, -0.422; in assay [16], 0.208. Moreover, the composite Z-score in assay [1] was -0.118 (inactive). The z-score in assay [15] is -2.42; in [17], -1.01 (inactive).
As to `COc1cc2c(cc1O)C(C1CC1)N(Cc1cccc(OC(F)(F)F)c1)CC2` (stereo not given), the composite z-score with Albumin (Bos taurus) is 0.353; in assay [2] it was -0.0824; in assay [3], -0.0846; in assay [4], 0.814; in assay [5], 1.06; in assay [6], 0.762. The composite z-score in the assay with Sam68 (KHDRBS1) was -0.316; in assay [7], 0.13; in assay [8], -0.744; in assay [9], -0.144; in [10], -0.922; in assay [11], -0.662. Also, the composite z-score in assay [12] is -1.03; in [13] it was 0.167; in assay [14], 0.357; with Lefty1, -0.255; in [16], -0.181. Also, the composite Z-score in assay [1] is 0.926 (inactive). Further, the z-score was -1.46 in assay [15] and 0.187 (inactive) in assay [17].
Take `COc1ccc([Si](C)(C)[C@H]2[C@H](CC(=O)N(CCO)Cc3ccccc3)O[C@@]3(C(=O)N(C)c4c(Br)cc(C)cc43)[C@@H]2C)cc1`: the composite z-score in the assay with Albumin (Bos taurus) was 0.509; in [2], -0.0072; in assay [3] it was -0.179; in assay [4] it was 0.731; in assay [5], 1.07; in assay [6] it was 0.0123. Moreover, the composite z-score in the assay with Sam68 (KHDRBS1) is 0.995; in [7] it was 1.27; in [8], 0.652; in assay [9], 1.19; in assay [10] it was 1.03; in assay [11], -0.0842. For the same molecule, the composite z-score in [12] was -0.009; in [13], 1.51; in [14], 1.84; in the assay with Lefty1, 1.57; in assay [16] it was 0.61. Further, in assay [1], the composite Z-score was -0.324 (inactive). The z-score in assay [15] was -0.774; in assay [17] it was -0.342 (inactive).
In the case of `NCCCCCNC(=O)[C@@H]1C[C@@H]2C(=O)N[C@@H](CCCCN)C(=O)N2[C@@H]1c1ccc(O)cc1`, the composite z-score is -0.321 in the assay with Albumin (Bos taurus); 0.353 in [2]; -0.0162 in assay [3]; 0.635 in assay [4]; 2.38 in assay [5]; 0.103 in [6]. Moreover, the composite z-score came out at 1.3 in the assay on Sam68 (KHDRBS1); 1.38 in assay [7]; 1.15 in [8]; 1.98 in [9]; 1.23 in assay [10]; 0.294 in [11]. For the same molecule, the composite z-score in assay [12] amounted to 0.782; in assay [13], 1.42; in [14], 1.74; in the assay with Lefty1 it was 1.57; in [16], 1.14. In assay [1], the composite Z-score was 0.562 (inactive). In addition, the results for the z-score in assay [15] and in assay [17] were -0.862 and -0.364 (inactive), respectively.
For the molecule `CCCCC(O)C1C=CC2C(=O)N(C)C(=O)C2N1N(c1ccccc1)c1ccccc1` (stereo not given), the composite z-score with Albumin (Bos taurus) was 0.878; in assay [2], 0.183; in assay [3], 0.0203; in [4], 0.797; in [5], 2.73; in [6], 0.923. Moreover, the composite z-score in the assay with Sam68 (KHDRBS1) is 1.32; in assay [7] it was -0.711; in [8], 1.1; in [9], 1.92; in assay [10], 1.15; in [11], 0.912. Besides, the composite z-score in assay [12] was 0.824; in [13], 0.613; in assay [14] it was -0.604; with Lefty1, 0.194; in assay [16], 1.21. In assay [1], the composite Z-score was 0.418 (inactive). In addition, the z-score in assay [15] was 0.804; in assay [17], -0.004 (inactive).
